# Beta apoptosis: beta cell apoptosis inhibition. INS-1E cytokine-induced death, ATP luminescence, 48 h; percent of positive-control rescue, neutral wells zero. protection from apoptosis, % (no concentration beside the values). hit rate 0.8% among 300,000. AID 435005;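 active = Every replicate reaches about 75%, or at least half do and their mean reaches it too, limit read from the data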;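 also: 0% = cytokine-treated negative control wells and 100% = positive control rescue; higher means more ATP so stronger rescue from cytokine killing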
# Jurkat NFkB inh: lowers PMA/ionomycin-induced NF-kB signal in Jurkat cells. PMA/ionomycin-induced NF-kB luciferase reporter, luminescence. inhibition, % at 4 µM. hit rate 0.53% among 330,000. AID 435003; in the data active = inhibition above about 50%
# 697 NFkB inh: inhibitors of the PMA/ionomycin-induced NF-kB reporter in 697 B cells. hit rate 0.33% among 330,000. inhibition, % at 4 µM. 697 B-cell NF-kB luciferase reporter, 16 h; in the data active = inhibition above about 35%
# Gli-Sufu antag: Gli-Sufu pathway antagonism; Sufu-KO-LIGHT fibroblasts, Gli luciferase reporter luminescence; inhibition, % at 5 µM; hit rate 0.74% among 340,000; AID 588413;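 active = inhibition above about 55%, limit read from the data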;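 also: 0% = DMSO-treated cells and 100% = wells with medium but no cells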
# Jurkat NFkB conf: lowers PMA/ionomycin-induced NF-kB signal in Jurkat cells; inhibition, % at 4 µM; AID 435020; Jurkat NF-kB luciferase, 16 h; shares compounds with Jurkat NFkB inh; hit rate 27% among 2,700;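 active = inhibition reaching about 45% at 4 µM in either replicate, limit read from the data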;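 also: plate controls were PMA/ionomycin stimulated DMSO wells for no effect and unstimulated DMSO wells for full effect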
# 697 NFkB conf: lowers PMA/ionomycin-induced NF-kB signal in 697 B cells. shares compounds with 697 NFkB inh. 697 B-cell NF-kB luciferase, 16 h. inhibition, % at 4 µM. hit rate 35% among 2,000. AID 449746; in the data active = inhibition mostly above about 28%, no sharp cut-off; inactive = mostly below about 22%
# * hit, by the source's call; i = inactive; nt = no result shown. Only some compounds are listed: those with a hit (about 1.8% of all), similar ones and a draw of the others.
SMILES,Beta apoptosis,Jurkat NFkB inh,697 NFkB inh,Gli-Sufu antag,Jurkat NFkB conf,697 NFkB conf
CCOc1ccc(OCc2cccc(C(=O)O)c2)cc1,13.3,88.0*,92.1*,-104.3,90.2*,76.6*
Clc1ccc(-c2nnc(-c3ccccc3Cl)o2)cc1,-5.1,-193.5,-203.2,-78.6,-128.7,nt
O=C(NCCNCCO)C1(C(F)(F)F)C/C(=C\CCO)CCCO1 (stereo not drawn),-5.9,54.2*,60.6*,2.9,83.2*,58.5*
COCCn1c(C)cc(C2=NNC(=NC3CC3)SC2)c1C,3.4,75.4*,68.4*,90.7*,93.7*,65.2*
N#CC1(c2ccc(NC(=O)c3ccccc3F)cc2)CCCC1,8.2,-209.7,-281.5,-106.0,-165.9,-213.8
O=C(Nc1ccc(N2CCCCC2)c(Cl)c1)c1cccnc1,-0.4,-152.7,i,-44.9,-47.5,-266.6
O[C@@H]1[C@@H](O)C=C2CCN3Cc4cc5c(cc4[C@H]1C23)OCO5 (stereo partly drawn),36.4,96.4*,-289.3,69.2*,89.3*,-229.2
CCN(CC(=O)N(CC(C)C)c1c(N)n(CC(C)C)c(=O)[nH]c1=O)Cc1nc2ccccc2c(=O)[nH]1,-3.1,6.7,19.5,-3.6,nt,nt
Cc1ccc(-c2nc3cc(NC(=O)C(C)C)ccc3o2)cc1,-1.8,-222.3,-422.0,0.8,-142.2,-438.6
Cc1ccc(-c2csc(Nc3ccccn3)n2)cc1,6.9,-153.9,-370.6,-41.8,-9.2,-257.5
COC(=O)c1ccc(NS(=O)(=O)c2ccc3c(c2)n(C)c(=O)n3C)cc1,6.5,15.3,-19.6,7.3,nt,nt
COC(=O)c1sccc1NC(=O)Nc1ccccc1F,-8.7,-14.2,-12.8,0.0,nt,nt
COc1ccc(CC(=O)Nc2nc(-c3ccc(OC)c(OC)c3)cs2)cc1OC,17.1,-12.6,-4.6,29.5,nt,nt
Cc1oc(-c2ccc(-c3ccccc3)cc2)nc1CN(CCO)C(C)C,-4.2,-66.6,-477.9,-102.8,nt,-499.4
COc1ccc2[nH]c(=O)c(CN(CC3CCCO3)C(=S)Nc3ccccc3)cc2c1 (stereo not drawn),-2.0,-4.2,-10.8,15.1,nt,nt
Cc1ccc(-c2nc3cc(NC(=O)C(C)C)ccc3o2)cc1C,3.9,-251.2,i,-71.6,-43.2,i
Cc1ccc(-c2cn(-c3ccccc3)c(SCC(=O)NC3CCS(=O)(=O)C3)n2)cc1C (stereo not drawn),-5.0,-159.7,-205.2,-68.5,-119.2,nt
Cc1c2c(nc3ccccc13)CCC(C)C2 (stereo not drawn),-1.0,2.4,-7.6,-2.2,nt,nt
Cc1ccccc1C(=O)Nc1ccc2c(c1)CCCN2C(=O)c1cccs1,13.7,-51.7,i,-8.3,nt,i
Cc1ccc(N/C=C/C(=O)c2cccs2)cc1,-1.6,-157.9,-260.8,-140.3,8.8,-132.8
O=Nc1ccc(O)c2ncccc12,42.5,59.7*,i,38.4,24.6,i
COc1ccc(-n2nnnc2SCC(=O)NCCc2ccccc2)cc1OC,0.5,-1.8,1.3,9.8,nt,nt
C=CC(=O)Nc1ccc(Nc2nc(NC3CCC(N(C)C)CC3)nc3c2ncn3C(C)C)cc1 (stereo not drawn),43.2,100.3*,97.1*,51.5,96.8*,80.5*
Cc1nn(-c2nc3ccccc3[nH]2)c(N)c1-c1ccccc1,nt,-151.2,-254.4,-86.8,-72.0,-212.3
O=C(NN1CCOCC1)c1ccc(Cl)cc1,-4.3,5.9,12.1,1.7,nt,nt
SMILES,Beta apoptosis,Jurkat NFkB inh,697 NFkB inh,Gli-Sufu antag,Jurkat NFkB conf,697 NFkB conf
COc1cc(/C=N/O)ccc1OCc1ccccc1Cl,-3.0,-157.5,-103.4,-126.3,-75.7,nt
CS(=O)(=O)c1ccc(-c2sc3ccccc3c2C(=O)N2CCN(c3ccc(F)cc3)CC2)cc1,-2.9,-18.3,-127.5,-58.1,nt,nt
COc1ccc(N=Cc2c(O)[nH]c3ccccc23)cc1,4.0,-186.2,-297.3,-137.1,-32.0,-108.7
Cn1c2ccccc2c(=O)c2ccc(C#CC3(N)CCCCC3)cc21,6.4,-175.9,-164.9,15.9,-16.6,nt
C=CC[C@@H](CC(=O)OC(C)(C)C)C(=O)OC[C@@H]1CCCN1C(=O)[C@@H](CC=C)CC(=O)N[C@H](CO)Cc1ccccc1,-3.1,8.7,2.6,0.7,nt,nt
CCCCOc1ccc(-c2csc(N)n2)cc1[N+](=O)[O-],-0.5,-166.6,-85.7,-7.8,4.0,nt
COc1ccc(OCc2cccc(C(=O)O)c2)cc1,-3.7,87.6*,80.4*,-210.0,88.0*,70.8*
CC(C)CN(C(=O)CC1CCCC1)c1c(N)n(Cc2ccccc2)c(=O)[nH]c1=O,-1.7,9.1,14.0,0.8,nt,nt
COCCNC(=O)CSc1ncnc2sc(-c3ccccc3)cc12,9.2,2.6,12.0,-1.3,nt,nt
CCOC(=O)N1CCN(C(=O)C2CCC(=O)N(CCCc3ccccc3)C2)CC1 (stereo not drawn),-0.6,21.3,20.4,6.0,nt,nt
Cc1cc2nc(-c3ccc(NC(=O)C(C)C)cc3)oc2cc1C,10.3,-235.9,-405.5,-62.7,-151.0,-353.5
O=C(/C=C\Nc1ccccn1)c1ccc(Cl)cc1,5.7,-73.0,-284.2,-86.6,nt,-238.4
COCCn1c(C)cc(C(=O)CSc2nc3ccccc3c(=O)n2Cc2ccco2)c1C,5.1,-159.5,-275.6,-99.0,5.2,-102.8
CC(C)(C)C(=O)/C(=C/c1ccncc1)n1cncn1,-35.6,54.2*,37.3*,21.7,31.1,42.1*
O=C(Nc1ccc2c(c1)Cc1ccccc1-2)c1ccccc1F,0.8,-160.8,-323.5,-84.7,-138.6,-202.2
CCC(C)(C)c1ccc(OCCCC[n+]2ccc(C)cc2)c(C(C)(C)CC)c1,115.0*,53.8*,81.3*,83.7*,55.1*,44.4*
CC1CCN(c2nc3ccc(C(=O)NCCCN4CCCCC4)cc3s2)CC1,-8.6,-44.7,-80.0,-155.9,nt,nt
C=CCn1c(C)cc(C2=NNC(=Nc3ccc(C)cc3)SC2)c1C,-0.2,10.2,4.4,19.8,nt,nt
CCOC(=O)c1c(N)sc(C(=O)Nc2ccccc2)c1C,12.1,-165.9,-165.2,-136.2,-114.2,nt
O=C(c1ccccc1)n1c(=S)nc2ccccn21,27.1,-157.1,-318.5,-186.5,-60.7,-274.5
CC(C)c1cc(C(=O)NC2CCCc3c2cnn3-c2ccccc2F)no1 (stereo not drawn),16.2,-20.0,-438.4,25.1,nt,i
Cc1ccc(C(=O)N/N=C/c2ccc([N+](=O)[O-])s2)cc1,-55.7,64.4*,38.2*,-28.8,48.5*,16.1
Cc1ccc(-c2nc(-c3ccccc3)no2)cc1,4.1,-177.2,-294.7,-120.7,-123.0,-283.1
Nc1c(-c2ccccc2)cnc2c(-c3ccccc3)cnn12,0.8,-231.4,i,-105.9,-190.3,i
O=C(CC(Nc1ccccc1Cl)C(=O)OCC(=O)c1cccs1)c1ccccc1 (stereo not drawn),-7.9,-200.0,-232.4,13.0,1.8,nt
SMILES,Beta apoptosis,Jurkat NFkB inh,697 NFkB inh,Gli-Sufu antag,Jurkat NFkB conf,697 NFkB conf
Cc1ccc(-c2nnc(/C=C/c3ccccc3)o2)cc1,-0.6,-188.2,-311.8,-31.2,-149.2,-253.1
CCOc1ccc(-c2cc(C(=O)N/N=C/c3cccnc3)c3ccccc3n2)cc1,10.1,58.1*,-393.1,-42.7,-3.6,-300.6
Cc1cccc(-n2ncc3c(NC4CCCCC4)ncnc32)c1,nt,-155.5,-234.9,-109.0,-147.7,nt
COc1ccc(CCNC(=O)Cn2c(=O)oc3cc(Cl)ccc32)cc1OC,1.9,5.4,6.1,0.0,nt,nt
O=C(Oc1ccc(-c2cnc3ccccc3n2)cc1)c1ccco1,3.0,-162.4,-154.3,-121.4,-81.5,nt
CCOC(=O)c1sc(NC(C)=O)cc1C,-1.9,-8.4,4.5,-4.7,nt,nt
CCCCCCCCCn1c2c(c(=N)c3c1CCC3)CCCC2,nt,97.4*,57.6*,88.5*,80.7*,-12.8
CC(C)(C)c1ccc(C(=O)Nc2ccc(CC(=O)O)cc2)o1,-6.4,59.6*,84.2*,52.7,72.9*,85.8*

# Screens as filed in PubChem BioAssay.
